According to PubChem BioAssay (Tox21):
A number with no mark means an inactive call. Records with an inconclusive call do not appear. Entries that show only a call come without a potency. Active and inactive are the calls of the source. The call rests on the fitted dose curve; in most records, active means well fitted curve in the direction sought with a large enough effect in the repeat runs; inconclusive means weak or mixed curves; inactive means no such curve, though single readings can be large; an effect the other way counts as inactive or inconclusive.

Tests used:
[1] = qHTS RealTime-Glo MT Cell Viability Assay in HepG2 cells - 8 hour (AID 1224873); further: nearly all actives have a fitted effect of over 55% in size; further: potency means the concentration at half of the fitted maximal effect
In short: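 HepG2 cells (600/well) mixed with RealTime-Glo MT reagent, settled 5 h at 37 C/5% CO2 before compound addition. Nonlytic NanoLuc luminescence from viable-cell prosubstrate reduction read repeatedly during 40 h treatment at 37 C.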

[2] = qHTS RealTime-Glo MT Cell Viability Assay in HEK293 cells - 40 hour (AID 1224874); details: RealTime-Glo luminescence; max response: active compounds read low; further: nearly all actives have a fitted effect of over 50% in size; further: potency means the concentration at half of the fitted maximal effect
In short: (§1)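 600 cells/well were plated with the nonlytic NanoLuc/prosubstrate reagent, pre-incubated 5 h, then given 23 nL of compound in DMSO. Incubation at 37 C for 40 h, with luminescence from viable-cell-reduced substrate read repeatedly from 0 h.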

[3] = A CellTox Green Cytotoxicity Assay to monitor cytotoxicity in HEK293 cells - 24 hour (AID 1224875); further: nearly all actives have a fitted effect of over 45% in size; further: potency means the concentration at half of the fitted maximal effect
In short: (§2)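 HEK293 cells, 600/well, were preincubated 5 hours and then exposed to compounds at 37 C for up to 40 hours. A cell-impermeant cyanine dye staining dead-cell DNA was read by fluorescence at 0, 8, 16, 24, 32 and 40 h time points.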

[4] = A CellTox Green Cytotoxicity Assay to monitor cytotoxicity in HepG2 cells - 16 hour (AID 1224876); further: nearly all actives have a fitted effect of over 45% in size; further: potency means the concentration at half of the fitted maximal effect
In short: (§3)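 HepG2 cells, 600/well, preincubated 5 h with CellTox Green dye, then exposed to Tox21 compounds in DMSO at 37 C for up to 40 h. Dead-cell DNA fluorescence read at the indicated time point.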

[5] = qHTS RealTime-Glo MT Cell Viability Assay in HepG2 cells - 32 hour (AID 1224877); further: nearly all actives have a fitted effect of over 55% in size; further: potency means the concentration at half of the fitted maximal effect
In short: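 Cells + NanoLuc/prosubstrate dispensed (600 cells/well) → 5 h at 37 C/5% CO2 → compounds in DMSO transferred → 40 h incubation at 37 C, luminescence read at 0, 8, 16, 24, 32, 40 h.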

[6] = A CellTox Green Cytotoxicity Assay to monitor cytotoxicity in HepG2 cells - 40 hour (AID 1224879); further: nearly all actives have a fitted effect of over 40% in size; further: potency means the concentration at half of the fitted maximal effect
In short: as §3

[7] = qHTS RealTime-Glo MT Cell Viability Assay in HEK293 cells - 0 hour (AID 1224880); further: nearly all actives have a fitted effect of over 45% in size; further: potency means the concentration at half of the fitted maximal effect
In short: as §1

[8] = A CellTox Green Cytotoxicity Assay to monitor cytotoxicity in HEK293 cells - 32 hour (AID 1224881); further: nearly all actives have a fitted effect of over 40% in size; further: potency means the concentration at half of the fitted maximal effect
In short: as §2

[9] = A CellTox Green Cytotoxicity Assay to monitor cytotoxicity in HepG2 cells - 0 hour (AID 1224882); further: nearly all actives have a fitted effect of over 35% in size
In short: as §3

[10] = A CellTox Green Cytotoxicity Assay to monitor cytotoxicity in HepG2 cells - 24 hour (AID 1224878); further: nearly all actives have a fitted effect of over 45% in size; further: potency means the concentration at half of the fitted maximal effect
In short: as §3

| SMILES | Potency [1] | max response [2] [%] | Potency [3] | Potency [4] | Potency [5] | Potency [6] | Potency [7] | Potency [8] | Potency [9] | Potency [10] | Potency [2] |
| --- | --- | --- | --- | --- | --- | --- | --- | --- | --- | --- | --- |
| Clc1ccc(C(c2ccccc2Cl)C(Cl)Cl)cc1 (stereo not given) | inactive | -26.4 | inactive | inactive | inactive | inactive | inactive | inactive | inactive | – | – |
| CCOC(=O)CC(C)O (stereo not given) | inactive | 5.55 | inactive | – | inactive | inactive | inactive | inactive | inactive | inactive | – |
| c1cc(OCC2CO2)cc(OCC2CO2)c1 (stereo not given) | inactive | – | inactive | inactive | – | – | inactive | inactive | inactive | – | 12.2 µM (active) |
| Cc1ccc(O)cn1 | inactive | -9.02 | inactive | – | inactive | inactive | inactive | inactive | inactive | inactive | – |
| O=C1c2c(O)ccc(O)c2C(=O)c2c(NCCNCCO)ccc(NCCNCCO)c21 | inactive | – | inactive | – | 8.49 µM (active) | inactive | inactive | inactive | inactive | inactive | 0.019 µM (active) |
| CC1CCCNC1 (stereo not given) | inactive | -11.1 | inactive | – | inactive | inactive | inactive | inactive | inactive | inactive | – |
| Cc1cn[nH]c1 | inactive | 7.93 | inactive | – | inactive | inactive | inactive | inactive | inactive | inactive | – |
| Oc1c(Br)cc(Br)c2cccnc12 | inactive | – | inactive | inactive | inactive | – | inactive | inactive | inactive | – | 19 µM (active) |
| CC(COC(=O)c1ccccc1)OC(=O)c1ccccc1 (stereo not given) | inactive | -5.23 | inactive | – | inactive | inactive | inactive | inactive | inactive | inactive | – |
| CC(C)(c1cc(Br)c(OCCO)c(Br)c1)c1cc(Br)c(OCCO)c(Br)c1 | inactive | – | inactive | inactive | – | – | inactive | inactive | inactive | inactive | 12 µM (active) |
| CC(C)=C1CC[C@@H](C)CC1=O | inactive | 0.14 | inactive | – | inactive | inactive | inactive | inactive | inactive | inactive | – |
| O=C1OC(OC(=O)c2cccnc2Nc2cccc(C(F)(F)F)c2)c2ccccc21 (stereo not given) | inactive | -1.07 | inactive | – | inactive | inactive | inactive | inactive | inactive | inactive | – |
| O=C(Nc1ccc(Cl)cc1)Nc1ccc(Cl)c(C(F)(F)F)c1 | inactive | – | inactive | inactive | – | 19 µM (active) | inactive | – | inactive | – | 5.35 µM (active) |
| CC(C)N=C(N)/N=C(\N)Nc1ccc(Cl)cc1 | inactive | – | inactive | – | inactive | 26.8 µM (active) | inactive | inactive | inactive | 26.8 µM (active) | 26.8 µM (active) |
| O=C1c2c(O)ccc([N+](=O)[O-])c2C(=O)c2c([N+](=O)[O-])ccc(O)c21 | 13.7 µM (active) | – | inactive | inactive | – | inactive | 43.2 µM (active) | inactive | inactive | – | 24.3 µM (active) |
| CCc1cccc(C)c1 | inactive | -0.877 | inactive | – | inactive | – | inactive | inactive | inactive | inactive | – |
| CC1(C)C(=O)N(Br)C(=O)N1Br | inactive | -1.21 | inactive | – | inactive | – | inactive | inactive | inactive | inactive | – |
| c1ccc(Nc2cccc3ccccc23)cc1 | inactive | -7.99 | inactive | inactive | inactive | – | inactive | inactive | inactive | – | – |
| COc1cccc(O)c1 | inactive | 11.4 | inactive | – | inactive | – | inactive | inactive | inactive | inactive | – |
| O=CC1CC1 | inactive | 12 | inactive | – | inactive | inactive | inactive | inactive | inactive | inactive | – |
| CCCCCCCCCCCCCCNCCO | 19 µM (active) | – | 19 µM (active) | 10.7 µM (active) | 10.7 µM (active) | 7.56 µM (active) | – | 19 µM (active) | inactive | – | 12 µM (active) |
| Clc1ccc(C(Cn2ccnc2)OCc2c(Cl)cccc2Cl)c(Cl)c1 (stereo not given) | inactive | – | inactive | – | inactive | – | – | – | – | – | 16.9 µM (active) |
| CCC(=O)OCCc1ccccc1 | inactive | 14 | inactive | – | inactive | inactive | inactive | inactive | inactive | inactive | – |
